# Rows were chosen to be rich in hits. Some 10% of all compounds tested hit in one or more screens of this group.
# JMJD2A Tudor inh = qHTS Assay for Inhibitors of JMJD2A-Tudor Domain. Lysine-specific demethylase 4A (Homo sapiens), O75164. AlphaScreen JMJD2A-Tudor / H3K4me3 peptide binding. 390,000 tested, 4.4% active. Potency, µM (series often up to 114 µM), actives largely listed as inhibitors; also: nearly all actives have a fitted effect of over 50% in size
# CtBP-E1A blk = qHTS Assay for Inhibitors of the CtBP/E1A Interaction; CtBP / adenovirus E1A interaction (AlphaScreen); AlphaScreen GST-E1A/His-CtBP binding, 1536-well; stronger effect = lower value; activity change, % (concentration not given with the values); 340,000 tested, 0.49% active; AID 651724, 2012; in the data active = activity change below about -65%; inconclusive = mostly about -30% to -63%
#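 In 5 uL wells, 23 nL compound meets equimolar GST-E1A and His-CtBP (5X stock 125 nM each) for 2 h, 37 °C. Beads (5X, 50 ug/mL) then 1 h, 37 °C, dark.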
# Six1-Eya2 blk = qHTS Assay for Inhibitors of the Six1/Eya2 Interaction | activity change, % (test concentration not listed) | 360,000 tested, 0.56% active | Homeobox protein SIX1 (Homo sapiens) + Protein phosphatase EYA2 (Homo sapiens), … | AlphaScreen GST-Six1/His-Eya2 binding, biochemical; stronger effect = lower value | AID 651725, 2012; in the data active = activity change below about -65%; inconclusive = mostly about -30% to -63%
#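 Homogeneous AlphaScreen proximity assay pairing GST-Six1 with His-tagged Eya2 (added as 5X mix: 250 nM and 500 nM) in 50 mM Tris pH 8.0, 300 mM NaCl, 1 mM TCEP. Glutathione donor and nickel acceptor beads; 1 h, 37 °C, dark.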
# G9a inh = qHTS Assay for Inhibitors of Histone Lysine Methyltransferase G9a; Histone-lysine N-methyltransferase EHMT2 (Homo sapiens), Q96KQ7; G9a H3K9 monomethylation, AlphaScreen, 2 h; Potency, µM (titrated, usually from 102 µM), usual class: inhibitors; 350,000 tested, 8.8% active; AID 504332, 2011; also: nearly all actives have a fitted effect of over 75% in size
#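 Signal arises when biotinylated H3K9 peptide, once monomethylated, bridges streptavidin donor and antibody-captured acceptor beads. Enzyme at 20 nM was preincubated 15 min with test compounds; peptide 500 nM and SAM 20 uM then reacted for 2 h.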
# HP1b binding inh = HTS for Inhibitors of HP1-beta Chromodomain Interactions with Methylated Histone Tails; 390,000 tested, 0.56% active; Chromobox protein homolog 1 (Homo sapiens), P83916; AlphaScreen HP1-beta / biotin-H3K9me3 peptide binding; Potency, µM (highest dose often 114 µM), actives largely listed as inhibitors; also: nearly all actives have a fitted effect of over 70% in size
#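 Compound inhibition of the preformed complex between 50 nM HP1-beta and 50 nM biotinylated H3K9me3 peptide was read by AlphaScreen. Buffer was PBS pH 7.4 with 0.01% Tween-20. Incubations ran 30 min at room temperature, with 10 ug/mL donor/acceptor beads.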
# BAZ2B inh = qHTS Assay for Inhibitors of BAZ2B; AlphaScreen BAZ2B-H3K14Ac peptide displacement; Potency, µM (highest dose often 114 µM), most hits filed as inhibitors; 360,000 tested, 4.4% active; AID 504333, 2011; Bromodomain adjacent to zinc finger domain protein 2B (Homo sapiens), Q9UIF8; also: nearly all actives have a fitted effect of over 60% in size
#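 Compounds, titrated to a top concentration of 110 uM, were incubated 30 min at room temperature with preformed BAZ2B/acetyl-K14 H3 peptide complex (50 nM each). Proximity signal was measured by AlphaScreen after 20 min with beads.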
# Numbers stand for hits; - = inactive; ? = inconclusive; . = no result shown; ! = not confirmed by another sample; [ ] = another dose, or the depositor's remark. Unless noted, calls follow the shape of the dose curve; as a rule, active = well fitted inhibition curve with a large enough effect; inconclusive = small, poorly fitted or top-dose-only effect; inactive = no such curve, though single readings can be large or run the other way.
SMILES,JMJD2A Tudor inh,CtBP-E1A blk,Six1-Eya2 blk,G9a inh,HP1b binding inh,BAZ2B inh
COc1ccc(-c2[nH]ncc2N=Nc2ccccc2)cc1,28µM,?,-,50µM,?,35µM
CCN(CC)CCNC(C(=O)Nc1ccc([N+](=O)[O-])cc1Br)c1ccccc1 (stereo not drawn),-,-,-,?,-,?
COc1ccc(OC)c(N2C(=NC(=O)C3CCCCC3)SC3CS(=O)(=O)CC32)c1 (stereo not drawn),-,-,-,-,-,-
Cc1cc(C)cc(NC(=O)CSc2nc(N)c(NC(=O)c3cccs3)c(=O)[nH]2)c1,-,-,-,11µM,-,-
OCC(O)/C=N/Nc1nc(N2CCCCC2)nc(N2CCCCC2)n1 (stereo not drawn),-,-,-,56µM,-,-
Cc1cc(C)nc(NS(=O)(=O)c2ccc(NC(=O)c3ccccc3O)cc2)n1,-,.,.,-,-,-
O=C(OC1Cn2c(=O)ccc(=O)n2C1)c1ccc([N+](=O)[O-])cc1,-,-,-,-,-,-
O=C(Oc1cccc2cccnc12)c1cccc(N2C(=O)C3C4CCC(C4)C3C2=O)c1 (stereo not drawn),70.8µM,-,-86.8,0.794µM,-,10µM
CC(=O)c1cccc(S(=O)(=O)NC2CCSc3ccccc32)c1 (stereo not drawn),?,-,-,28µM,-,-
C[C@H](CO)N1C[C@H](C)[C@@H](CN(C)S(=O)(=O)c2ccccc2)Oc2c(NS(=O)(=O)c3ccccc3)cccc2C1=O,-,-,-,.,-,.
CS(=O)(=O)Nc1nnc(SCC(=O)N(c2ccccc2)c2ccccc2)s1,-,-,-,50.1µM,-,-
O=C(Nc1ccc2ncccc2c1)c1ccccc1Cl,-,.,-,10µM,-,-
NC(c1ccccc1)c1csc(Nc2ccc(C(=O)NCCCO)cn2)n1 (stereo not drawn),.,-85,-83,.,.,.
CN1CCc2nc(SCCOc3ccccc3)c(C#N)cc2C1,-,-,-,?,-,-
CC(=NNC(=S)N1CCN(c2ccccn2)CC1)c1nccs1,13µM,-94,-91,.,?,.
Clc1ccc(-c2ccc(C=Nc3ccc(N4CCOCC4)cc3)o2)cc1,-,-,-,-,-,-
Cc1ccc(S(=O)(=O)n2cccc2/C=C/[N+](=O)[O-])cc1,.,-,?,.,.,.
CC1CCN(CCOc2cc(Cl)ccc2Cl)CC1,3.55µM,-,-,?,?,50.1µM
COC(=O)c1ccc(C2C=C(c3ccc(Cl)cc3)Nc3nc4ccccc4n32)cc1 (stereo not drawn),-,.,.,?,-,-
COCCNC(=O)CN1C(=O)COc2ccc(S(=O)(=O)N3CCOCC3)cc21,-,.,.,-,-,-
O=C(Cn1cnc2nc3c(cc2c1=O)CCCC3)Nc1ccc(F)cc1Cl,-,.,.,-,-,-
Cc1cc(C)c(Cn2c(C)c(CNCc3ccccc3C)c(C(=O)O)c2C)c(C)c1,?,.,.,-,-,-
COc1cc(O)c(C(CCN2CCOCC2)c2ccc(N(C)C)cc2)c(OC)c1 (stereo not drawn),44.7µM,-,?,?,?,35.5µM
CCOC(=O)c1ccc2[nH]c3c(c2c1)CCCC3,-,.,-,35µM,?,32µM
CCCC(=O)N(c1ccc(OCC)cc1)C1C=CS(=O)(=O)C1 (stereo not drawn),-,-,-,-[12.7 µM],-,-
SMILES,JMJD2A Tudor inh,CtBP-E1A blk,Six1-Eya2 blk,G9a inh,HP1b binding inh,BAZ2B inh
Cc1c(CCC(=O)O)c(=O)oc2cc3occ(-c4ccc(Cl)cc4)c3cc12,-,-71,?,-,-,-
CCOC(=O)CC1=C(C(=O)OCC)C(c2cccnc2)C(C#N)=C(N)O1 (stereo not drawn),-,-,-,-,-,-
Cc1cccc(NC(=O)CCSc2nnc(Cc3ccccc3)o2)c1,-,-,-,-,-,-
O=C1C(c2ccccc2)CN1Cc1ccccc1 (stereo not drawn),.,-,-,.,.,.
COc1cccc(Nc2ncc3nc(C)c(=O)n(-c4ccccc4)c3n2)c1,.,.,.,-[0.501 µM],.,.
CC(C)NCC(O)c1ccc(NS(C)(=O)=O)cc1 (stereo not drawn),-,-,-,-,-,-
Cc1ccc(-n2c(CCc3ccccc3)nnc2SCC(=O)NCc2ccccc2)cc1C,-,-,-,-,-,-
Clc1ccccc1-c1nnc2sc(-c3ccncc3)nn12,?,-,-,?,-,-
Cc1ccc2nc(NC(=O)CSCC(=O)OCC(=O)c3ccc(Br)cc3)sc2c1,?,-,-,45µM,-,-
CCOc1ccc(C2=CC(c3cc(Br)ccc3F)n3ncnc3N2)cc1Cl (stereo not drawn),-,.,.,-,-,-
Cc1cccc(Cn2c(=O)n(CC3CCC(C(=O)NC(C)C)CC3)c(=O)c3sccc32)c1 (stereo not drawn),-,.,.,-,-,-
Cc1ccc(/C=C/C(=O)N2CCN(S(=O)(=O)c3ccc(C)c(C)c3)CC2)o1,44.7µM,-,-,2.82µM,?,?
COC(=O)C1CCN(c2cc(Cl)nc(N)n2)CC1,-,-,-,-,-,-
COc1ccc(NC(=S)NCc2cccn2C)cc1,-,-,-,50µM,-,35µM
N#Cc1c(NC(=O)c2ccco2)sc2c1CCC2,50µM,-,-,89µM,?,-
O=C(Nc1nnc(-c2ccco2)o1)C1CCCCC1,89µM,-,-,?,-,?
COc1ccc(C(=O)Nc2nc(-c3ccccn3)cs2)cc1S(=O)(=O)N1CCOCC1,25.1µM,.,-92.5,.,-,.
O=C(Oc1cccc2cccnc12)c1cccc(-n2cnnn2)c1,-,-,-,5.62µM,-,?
COc1cc(C(=S)N2CCOCC2)ccc1OC(=O)c1ccc(Br)cc1,-,.,-,-,-,-
CN1CCN(CCCCOc2ccccc2C=O)CC1,3.98µM,-,-,.,?,22.4µM
CCOC(=O)c1ccc(-n2c(CN3CCC(C(N)=O)CC3)nc3ccc([N+](=O)[O-])cc3c2=O)cc1,-,-,-,?,-,.
Clc1ccc(OCc2nn3c(-c4ccco4)nnc3s2)c(Cl)c1,?,-,-,-[2.33 µM],-,56µM
O=C(N/N=C/c1c[nH]c2ccccc12)c1cccc(Cl)c1,-,.,-,-,-,-
O=C(Cc1cccs1)OCC(=O)c1ccco1,79.4µM,-,-,50.1µM,?,?
CCOc1ccc(CCNC(=O)CCCn2c(=O)c3cccn3c3ccccc32)cc1,-,.,.,-,-,-

# Bioassay records (PubChem BioAssay)
